The results in this text go back to PubChem BioAssay (Tox21).

“And” between values parts separate entries of the source, which are not always exact repeats. Identical values can stand only once. Inconclusive results are not listed. More than one record can exist for a structure, and the calls need not agree. The source made the active and inactive calls. Unless noted, calls come from the whole dose curve; as a rule, active = well fitted curve in the direction sought with a large enough effect in the repeat runs; inconclusive = weak or mixed curves; inactive = no such curve, though single readings can be large; an effect the other way counts as inactive or inconclusive.

The nature of assay [1]: qHTS assay to identify small molecule agonists of the vitamin D receptor (VDR) signaling pathway - cell viability counter screen (AID 743224). Note: nearly all actives have a fitted effect of over 50% in size. Note: potency is the fitted concentration of half-maximal effect. The essentials: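 Compounds were pin-transferred onto VDR-bla cells plated 4 h earlier; following 16 h incubation at 37C, cell viability was quantified by CellTiter-Glo luminescence after 30 min at room temperature.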
(In qHTS, concentration-response curves come from the screen itself.)

The nature of assay [2]: qHTS assay to identify small molecule antagonists of the vitamin D receptor (VDR) signaling pathway - cell viability counter screen (AID 743225). Note: nearly all actives have a fitted effect of over 50% in size. Note: potency is the fitted concentration of half-maximal effect. The procedure, abridged: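 VDR-bla HEK 293T cells, 4 h pre-incubation at 37C, then compound plus 1-alpha,25-dihydroxyvitamin D3 (3 nM final) for 16 h. After the beta-lactamase FRET read, CellTiter-Glo was added to the same wells; luminescence after 30 min at room temperature.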

Assay [3] is described as follows: qHTS assay to identify small molecule agonists of the NFkB signaling pathway - cell viability counter screen (AID 1159515; calls by dose curve; note: nearly all actives have a fitted effect of over 55% in size; note: potency is the fitted concentration of half-maximal effect). The procedure, abridged:
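Parallel cytotoxicity counter screen in ME-180 cells carrying an NFkB-response-element beta-lactamase reporter, 2,000 cells/well. Compound exposure lasted 5 hr at 37 C, 5% CO2. Cell viability was quantified by CellTiter-Glo luminescence.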

Assay [4] is described as follows: qHTS assay to identify small molecule agonists of the endoplasmic reticulum stress response signaling pathway - cell viability counter screen (AID 1159517; calls by dose curve; note: nearly all actives have a fitted effect of over 50% in size; note: potency is the fitted concentration of half-maximal effect). The essentials:
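After overnight attachment, ESRE-bla HeLa cells were treated with Tox21 library compounds for 5 hr. CellTiter-Glo luminescence, read 30 min post-addition at room temperature, reported viability.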

Assay [5] can be described thus: qHTS assay to identify small molecule antagonists of the retinoid-related orphan receptor gamma (ROR-gamma) signaling pathway - cell viability counter screen (AID 1159520). Note: nearly all actives have a fitted effect of over 50% in size. Note: potency is the fitted concentration of half-maximal effect. The essentials:
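Cytotoxicity was read from cellular ATP (CellTiter-Glo luminescence) after 16 hr at 37 C with 1 uM doxycycline induction. The inducer was added 2 hr after compound transfer to Tet-on ROR gamma CHO cells.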

Assay [6] deals with Nuclear receptor ROR-gamma (Homo sapiens) (UniProt P51449). The assay is described as follows: qHTS assay to identify small molecule antagonists of the retinoid-related orphan receptor gamma (ROR-gamma) signaling pathway (AID 1159521; note: nearly all actives have a fitted effect of over 50% in size; note: potency is the fitted concentration of half-maximal effect). The procedure, abridged:
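Tet-on RORγ CHO cells carrying a ROR response element–luciferase reporter were pretreated with compounds for 2 h, then induced with 1 uM (final) doxycycline hyclate for 16 h at 37 C. Antagonism was read as decreased ONE-Glo luminescence.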

The nature of assay [7]: qHTS assay to identify small molecule agonists of the AP-1 signaling pathway - cell viability counter screen (AID 1159525; calls by dose curve; note: nearly all actives have a fitted effect of over 55% in size; note: potency is the fitted concentration of half-maximal effect). The essentials:
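Intracellular ATP by Cell Titer Glo luminescence (30 min, RT) in the same ME-180 AP-1-bla wells after the 5 h compound exposure at 37 °C. Normalised to tetra n-octyl ammonium bromide and DMSO controls.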

Assay [8] can be described thus: qHTS assay to identify small molecule agonists of the RXR signaling pathway - cell viability counter screen (AID 1159529). Note: nearly all actives have a fitted effect of over 50% in size. Note: potency is the fitted concentration of half-maximal effect. The essentials:
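RXR-alpha-UAS-bla HEK 293T cells in medium with 2% charcoal-stripped FBS were preincubated 5 hr, then exposed to compounds for 16 hr at 37 C. Viability was read as CellTiter-Glo luminescence after 30 min at room temperature.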

Assay [9] in a line: qHTS assay to identify small molecule antagonists of the retinoid acid receptor (RAR) signaling pathway - cell viability counter screen (AID 1159551). Note: nearly all actives have a fitted effect of over 35% in size. Note: potency is the fitted concentration of half-maximal effect. The procedure, abridged: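 ATP-based viability, C3RL4 cells, 6 h at 37 C with 1 uM final retinol co-added after compound; luminescence read 30 min post CellTiter-Glo, RT.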
Assay [10] can be described thus: qHTS assay to identify small molecule antagonists of the retinoic acid receptor (RAR) signaling pathway (AID 1159552; note: nearly all actives have a fitted effect of over 50% in size; note: potency is the fitted concentration of half-maximal effect). The essentials:
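RARE-luc C3RL4 cells; cpds + 1 uM (final) retinol, 6 hr, 37 C/5% CO2; luciferase reagent, 30 min RT, luminescence readout. Inhibitors of retinol-driven signal scored.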

A short description of assay [11]: qHTS assay to identify small molecule agonists of the retinoic acid receptor (RAR) signaling pathway (AID 1159553). Note: potency is the fitted concentration of half-maximal effect. The procedure, abridged: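 Quantitative high-throughput format: the Tox21 10K library was tested on C3RL4 RARE-luciferase cells for 6 hr at 37 C and 5% CO2, with luminescence measured after a 30 min room-temperature reagent step.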
Assay [12] in a line: qHTS assay to identify small molecule antagonists of the estrogen related receptor (ERR) signaling pathway from Tox21 library - cell viability counter screen (AID 1224834). Note: nearly all actives have a fitted effect of over 30% in size. Note: potency is the fitted concentration of half-maximal effect. The essentials:
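Compounds in DMSO were pinned onto ERR cells that had been incubated for 6 h, and the plates were held at 37 C for 17.5 h. CellTiter-Fluor reagent was then added and fluorescence was measured after 30 min.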

The target in assay [13] is Luciferin 4-monooxygenase (Photinus pyralis) (UniProt P08659). The assay is described as follows: qHTS assay to identify small molecule inhibitors of firefly luciferase (AID 1224835). Note: nearly all actives have a fitted effect of over 25% in size. Note: potency is the fitted concentration of half-maximal effect. The procedure, abridged:
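Inhibition of purified Photinus luciferase is measured by luminescence. Substrate levels (D-luciferin, ATP) sit at their KM values. Each compound is tested in a concentration series.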

A short description of assay [14]: qHTS assay to identify small molecule agonists of the AP-1 signaling pathway (AID 1159526; calls by dose curve).
Assay [15] has as its target Retinoic acid receptor RXR-alpha (Homo sapiens) (UniProt P19793). The assay is described as follows: qHTS assay to identify small molecule agonists of the RXR signaling pathway (AID 1159527; calls by dose curve; note: nearly all actives have a fitted effect of over 35% in size). The essentials: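 GeneBLAzer RXR-alpha-UAS-bla HEK 293T cells in medium with 2% charcoal-stripped FBS, pre-incubated 5 hr at 37 C, then exposed to compounds 16 hr. Beta-lactamase reporter read by FRET substrate, 2 hr room temperature, 460/530 nm emission.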

Assay [16] is described as follows: qHTS assay to identify small molecule agonists of the endoplasmic reticulum stress response signaling pathway (AID 1159516; active = well fitted activation curve with a large enough effect in the signal ratio in the repeat runs, not every such curve was filed as active; the % refers to the signal ratio). The procedure, abridged:
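Using a HeLa line with an ESRE-driven beta-lactamase gene, agonist activity was measured by FRET substrate fluorescence (460 and 530 nm emission) after cells were treated with compounds for 5 hr at 37 C and 5% CO2.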

Assay [17] is described as follows: qHTS assay to identify small molecule antagonists of the estrogen related receptor (ERR) signaling pathway (AID 1224819). The procedure, abridged:
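ERR reporter cell line (NTP) plated at 2,000 cells/well, settled 6 h at 37C/5% CO2, then exposed to LOPAC compounds for 18 h at 37C. One-Glo luciferase luminescence read after 30 min at room temperature.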

Assay [18] in a line: qHTS assay to identify small molecule agonists of the estrogen related receptor (ERR) signaling pathway (AID 1224820). The procedure, abridged: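 Luminescence readout (One-Glo, 30 min RT) from NTP-supplied ERR cell line exposed to compounds for 18 h at 37 C. Cells seeded 2,000 per well and pre-incubated 6 h before pin-tool compound transfer.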
For assay [19], the system named is estrogen-related receptor alpha (ERRalpha) with PGC-1alpha coactivator, human. The assay is described as follows: qHTS assay to identify small molecule antagonists of the estrogen related receptor signaling pathway with the pleiotropic PPARgamma coactivator (PGC) (AID 1224821; calls by dose curve). The procedure, abridged: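 PGC/ERR reporter cells; 6 h pre-incubation 37 C/5% CO2; pin-tool compound in DMSO, 18 h 37 C; One-Glo added, 30 min RT; luminescence read. qHTS antagonist mode.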

Assay [20] is described as follows: qHTS assay to identify small molecule agonists of the estrogen related receptor signaling pathway with the pleiotropic PPARgamma coactivator (PGC) (AID 1224823). The procedure, abridged:
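Luminescence readout (One-Glo, 30 min RT) from PGC/ERR cell line treated 18 h at 37 C with pin-tool-delivered DMSO compound solutions; cells plated 6 h before dosing. Quantitative HTS format.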

Sequence of Retinoic acid receptor RXR-alpha (Homo sapiens) (P19793 whole entry, looked up): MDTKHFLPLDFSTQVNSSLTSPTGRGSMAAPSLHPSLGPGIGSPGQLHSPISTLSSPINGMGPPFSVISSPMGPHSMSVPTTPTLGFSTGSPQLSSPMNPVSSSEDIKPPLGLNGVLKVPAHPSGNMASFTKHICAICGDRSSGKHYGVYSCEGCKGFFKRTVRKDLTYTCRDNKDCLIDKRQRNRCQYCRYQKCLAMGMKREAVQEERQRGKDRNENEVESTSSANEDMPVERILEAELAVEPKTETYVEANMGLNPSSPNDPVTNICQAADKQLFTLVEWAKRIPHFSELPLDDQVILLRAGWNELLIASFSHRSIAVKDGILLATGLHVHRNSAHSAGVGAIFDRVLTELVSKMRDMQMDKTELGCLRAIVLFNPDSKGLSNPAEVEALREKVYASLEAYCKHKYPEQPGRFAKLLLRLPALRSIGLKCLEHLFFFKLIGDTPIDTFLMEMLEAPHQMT
Sequence of Luciferin 4-monooxygenase (Photinus pyralis) (P08659 whole entry, looked up): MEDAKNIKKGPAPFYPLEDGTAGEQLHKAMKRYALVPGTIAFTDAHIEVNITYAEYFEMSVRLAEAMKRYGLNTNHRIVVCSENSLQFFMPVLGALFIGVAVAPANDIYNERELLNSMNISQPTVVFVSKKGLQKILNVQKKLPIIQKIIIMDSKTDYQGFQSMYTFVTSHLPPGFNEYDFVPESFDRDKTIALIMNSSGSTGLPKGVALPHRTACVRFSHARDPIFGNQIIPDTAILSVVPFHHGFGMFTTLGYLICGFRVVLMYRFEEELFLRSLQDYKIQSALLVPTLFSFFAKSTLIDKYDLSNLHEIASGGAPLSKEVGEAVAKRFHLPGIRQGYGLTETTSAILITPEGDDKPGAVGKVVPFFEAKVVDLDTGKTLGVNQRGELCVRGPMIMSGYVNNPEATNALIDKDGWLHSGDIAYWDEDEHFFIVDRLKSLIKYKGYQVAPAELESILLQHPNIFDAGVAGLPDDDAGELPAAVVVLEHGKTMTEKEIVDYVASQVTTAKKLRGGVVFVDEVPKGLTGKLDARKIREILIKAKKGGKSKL

In the case of `CCN(CC)c1ccc2c(C)cc(=O)oc2c1`, the Potency entry in assay [1], in assay [2], in [3], in assay [4], in [5] and in assay [6] was “inactive” in each case. Also, the Potency entry in [7], in assay [8], in assay [9], in assay [10], in assay [11] and in assay [12] was “inactive” in each case. Moreover, in assay [13], the Potency is 40.2 µM (active) and 35.6 µM (active).

Consider `O=C(Cl)c1cccc(C(=O)Cl)c1`, for which the Potency entry in assay [1], in [2], in [3], in assay [4], in assay [5] and in [6] was “inactive” in each case. Further, the Potency result in assay [7], in [14], in assay [15], in assay [8], in [9] and in [12] was “inactive” throughout.

For the compound `CCCCCCCCCCCCCC[P+](CCCC)(CCCC)CCCC`, the Potency is 6.88 µM (active) and 7.76 µM (active) in [1]; 6.88 µM (active) and 7.76 µM (active) in [2]; 34.5 µM (active) and 21.9 µM (active) in [3]; 13.7 µM (active) and 15.5 µM (active) in assay [4]; 13.6 µM (active) and 10.9 µM (active) in [5]; 3.05 µM (active) and 4.86 µM (active) in assay [6]. The Potency was 17.3 µM (active) and 21.9 µM (active) in [7]; 6.13 µM (active) and 11 µM (active) in assay [8]; 43 µM (active) and 43.3 µM (active) in [9]; 9.63 µM (active) and 9.69 µM (active) in [10]; 21.6 µM (active) and 27.3 µM (active) in assay [12].

In the case of `O=S(=O)(O)c1ccc2nc(-c3ccccc3)[nH]c2c1`, the Potency is 13.1 µM (active) in [3]; 46.6 µM (active) in assay [4]; 19 µM (active) and 12.3 µM (active) in [13]. For the same compound, in [16], the call was inactive. The Potency result in assay [14], in [15], in [8], in assay [10], in assay [11] and in [12] was “inactive” each time.

`CCCCCCCCCCCC[N+](C)(C)C`: the Potency in [1] was 49 µM (active) and 21.9 µM (active); in [2], 54.9 µM (active); in assay [6] it was 24.3 µM (active) and 21.7 µM (active); in assay [8], 54.8 µM (active) and 54.9 µM (active) and 49 µM (active); in [12], 48.4 µM (active). Further, the Potency result in assay [3], in assay [5], in assay [7], in [14] and in assay [11] was “inactive” each time. Moreover, the compound was classed as inactive in assay [16].

`NC12CC3CC(CC(C3)C1)C2`: the Potency result in assay [1], in assay [2], in assay [3], in assay [4], in [5] and in assay [6] was “inactive” throughout. Besides, the Potency entry in [7], in assay [14], in assay [15], in assay [8], in [10] and in assay [11] was “inactive” in each case. Also, the Potency result in [12] and in assay [13] was “inactive” in each case.

Consider `CN(C)c1ccc2nc3ccc(=[N+](C)C)cc-3sc2c1`, for which the Potency in assay [1] is 49 µM (active) and 2.98 µM (active); in assay [2], “inactive and 21.9 µM (active)”; in [6], “inactive and 34.4 µM (active)”; in [7], 16.7 µM (active) and 43.6 µM (active); in [9], 13.1 µM (active) and 30.6 µM (active) and 23.7 µM (active); in assay [11], 2.94 µM (active) and 1.37 µM (active) and 1.68 µM (active). For the same compound, the Potency in assay [12] was 4.16 µM (active) and 6.11 µM (active) and 5.96 µM (active); in assay [13], 15.3 µM (active) and 20 µM (active) and 17.4 µM (active). Also, the Potency entry in assay [3], in [4] and in assay [8] was “inactive” each time. Moreover, the compound was called inactive in assay [16].

For the compound `NC(N)=Nc1nc(CSCC/C(N)=N/S(N)(=O)=O)cs1`, the Potency result in assay [1], in assay [2], in assay [3], in assay [4], in assay [7] and in assay [14] was “inactive” each time. Besides, the Potency entry in assay [15], in assay [8], in assay [10], in assay [11], in [17] and in [19] was “inactive” throughout. The Potency result in assay [12] and in assay [13] was “inactive” in each case. Besides, the result in assay [16], in assay [18] and in assay [20] was inactive.

Regarding `CC(=O)O[C@]1(C(C)=O)CC[C@H]2[C@@H]3C[C@H](C)C4=CC(=O)CC[C@]4(C)[C@H]3CC[C@@]21C`, the Potency result in assay [1], in assay [2], in [3], in assay [4], in assay [7] and in [8] was “inactive” in each case. Besides, the Potency entry in assay [9] and in assay [13] was “inactive” in each case. The compound was called inactive in assay [16]. Also, the values for the Potency in assay [6] and in [12] were 26.6 µM (active) and 61.1 µM (active), respectively.
